Assay [1] can be described thus: antimalarial activity against Dd2 strain (AID 2302;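 active means growth inhibition above 50% at the single 2 µM test dose, taken to imply half-maximal potency below 2 µM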;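 further: 0% = DMSO untreated growth and 100% = chloroquine plus artemisinin killed control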). As to conditions: P. falciparum Dd2 in RBCs, LDH growth readout, 72 h; at 2 µM; hits give high values.
The nature of assay [2]: HepG2 cytotoxicity, primary screen, cytotoxicity control for P. falciparum antimalarial project, cell-based, ATP luminescence (AID 2303;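 active means inhibition above 50%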;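 further: 0% = DMSO wells and 100% = digitonin-killed cells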). Conditions: HepG2 viability, 24-48 h, at 10 µM, hits give high values.
In assay [3] the target is L-lactate dehydrogenase (Plasmodium falciparum (isolate CDC / Honduras)) (UniProt Q27743). As to the kind of experiment: PfLDH activity inhibition – cell lysate, 3D7 strain, counter-screen for P. falciparum growth inhibition project (AID 2304).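 Further: 0% = vehicle and 100% = reference inhibitor.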 As to conditions: P. falciparum 3D7 crude extract, LDH APAD/NBT absorbance; at 2 µM; hits give high values. A general note: The purpose of a counterscreen is to sort out artefacts and off-target activity.

The nature of assay [4]: inhibition of 3D7 malaria parasite growth – strain 3D7 (AID 2306).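 Further: 0% = DMSO wells and 100% = chloroquine plus artemisinin control wells.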 Conditions: P. falciparum 3D7 erythrocytic growth, LDH absorbance, 72 h; at 2 µM; hits give high values.
Assay [5] has as its target Calcium-dependent protein kinase 1 (Plasmodium falciparum (isolate 3D7)) (UniProt P62344). As to the kind of experiment: PfCDPK1 kinase inhibitors, biochemical, TCAMS library (AID 1159585; cut-off not given, nearly all actives have IC50 up to about 0.98 µM;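 further: inhibitors leave more ATP so luminescence rises with inhibition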). As to conditions: recombinant PfCDPK1, Kinase-Glo ATP depletion luminescence. On the technique in general: In Kinase-Glo more light means more ATP remaining.
Assay [6] deals with Plasmodium falciparum protein kinase 6 (PK6, PF3D7_1337100) (UniProt Q8IDW1). Description: PfPK6 kinase inhibitors, biochemical, TCAMS library (AID 1159586). Conditions: recombinant PfPK6, Kinase-Glo ATP depletion luminescence.
Assay [7] concerns the target Protein kinase 7 (PK7), Plasmodium falciparum 3D7 (PF3D7_0213400) (UniProt Q7YTF7). Description: inhibition of Plasmodium PK7 catalytic activity – biochemical, TCAMS antimalarial set, Kinase-Glo luminescence (AID 1159587). Conditions: recombinant PfPK7, Kinase-Glo ATP depletion luminescence.
Assay [8] addresses Calcium-dependent protein kinase 4 (Plasmodium falciparum (isolate 3D7)) (UniProt Q8IBS5). Description: PfCDPK4 kinase inhibitors, biochemical, TCAMS library (AID 1159588; cut-off not given, nearly all actives have IC50 up to about 0.91 µM). As to conditions: recombinant PfCDPK4, Kinase-Glo ATP depletion luminescence.

A number with no mark means an inactive call. For some of these results: Entries with a potency or affinity are not part of this list. Calls of active or inactive are those of the source. Unless noted, how the calls were made is not given here.

Sequence of Plasmodium falciparum protein kinase 6 (PK6, PF3D7_1337100) (Q8IDW1 1-305): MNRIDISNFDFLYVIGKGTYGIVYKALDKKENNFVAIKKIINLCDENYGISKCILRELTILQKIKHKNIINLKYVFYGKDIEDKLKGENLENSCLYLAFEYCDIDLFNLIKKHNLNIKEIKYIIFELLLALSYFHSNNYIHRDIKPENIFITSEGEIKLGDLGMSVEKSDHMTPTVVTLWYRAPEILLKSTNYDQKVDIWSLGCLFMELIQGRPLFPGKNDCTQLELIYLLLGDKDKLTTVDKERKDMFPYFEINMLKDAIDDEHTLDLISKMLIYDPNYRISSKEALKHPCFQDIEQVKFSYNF
Sequence of L-lactate dehydrogenase (Plasmodium falciparum (isolate CDC / Honduras)) (Q27743 whole entry, looked up): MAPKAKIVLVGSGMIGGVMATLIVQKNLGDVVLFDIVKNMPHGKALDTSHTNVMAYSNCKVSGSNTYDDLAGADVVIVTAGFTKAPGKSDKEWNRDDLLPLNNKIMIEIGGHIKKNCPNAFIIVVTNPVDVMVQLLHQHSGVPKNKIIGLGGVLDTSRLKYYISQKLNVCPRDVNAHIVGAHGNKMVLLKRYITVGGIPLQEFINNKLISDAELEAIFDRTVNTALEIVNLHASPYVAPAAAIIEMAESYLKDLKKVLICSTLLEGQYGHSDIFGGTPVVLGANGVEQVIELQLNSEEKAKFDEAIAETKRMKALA
Sequence of Calcium-dependent protein kinase 4 (Plasmodium falciparum (isolate 3D7)) (Q8IBS5 whole entry, looked up): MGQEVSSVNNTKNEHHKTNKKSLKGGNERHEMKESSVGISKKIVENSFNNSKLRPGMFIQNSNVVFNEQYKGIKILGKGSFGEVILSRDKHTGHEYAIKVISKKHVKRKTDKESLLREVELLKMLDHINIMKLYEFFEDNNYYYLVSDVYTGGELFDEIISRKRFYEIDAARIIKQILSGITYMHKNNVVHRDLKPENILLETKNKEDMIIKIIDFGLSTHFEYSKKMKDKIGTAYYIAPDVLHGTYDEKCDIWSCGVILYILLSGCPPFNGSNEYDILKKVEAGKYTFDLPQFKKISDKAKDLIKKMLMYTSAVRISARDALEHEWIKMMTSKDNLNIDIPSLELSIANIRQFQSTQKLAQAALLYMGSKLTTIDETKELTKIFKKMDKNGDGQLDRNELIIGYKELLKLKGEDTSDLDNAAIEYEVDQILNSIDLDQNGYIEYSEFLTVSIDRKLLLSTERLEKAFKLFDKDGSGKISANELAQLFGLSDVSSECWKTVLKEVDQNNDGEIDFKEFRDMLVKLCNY
Sequence of Protein kinase 7 (PK7), Plasmodium falciparum 3D7 (PF3D7_0213400) (Q7YTF7 1-343): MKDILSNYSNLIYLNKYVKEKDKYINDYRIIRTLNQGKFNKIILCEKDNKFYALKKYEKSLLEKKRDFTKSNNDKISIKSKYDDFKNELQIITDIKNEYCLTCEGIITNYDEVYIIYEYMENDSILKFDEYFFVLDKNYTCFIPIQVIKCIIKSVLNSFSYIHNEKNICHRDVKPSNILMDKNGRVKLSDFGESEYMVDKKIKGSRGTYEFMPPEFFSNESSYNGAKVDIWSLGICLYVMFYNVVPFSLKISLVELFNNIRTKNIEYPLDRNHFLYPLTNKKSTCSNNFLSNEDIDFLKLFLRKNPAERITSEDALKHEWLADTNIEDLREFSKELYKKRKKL
Sequence of Calcium-dependent protein kinase 1 (Plasmodium falciparum (isolate 3D7)) (P62344 whole entry, looked up): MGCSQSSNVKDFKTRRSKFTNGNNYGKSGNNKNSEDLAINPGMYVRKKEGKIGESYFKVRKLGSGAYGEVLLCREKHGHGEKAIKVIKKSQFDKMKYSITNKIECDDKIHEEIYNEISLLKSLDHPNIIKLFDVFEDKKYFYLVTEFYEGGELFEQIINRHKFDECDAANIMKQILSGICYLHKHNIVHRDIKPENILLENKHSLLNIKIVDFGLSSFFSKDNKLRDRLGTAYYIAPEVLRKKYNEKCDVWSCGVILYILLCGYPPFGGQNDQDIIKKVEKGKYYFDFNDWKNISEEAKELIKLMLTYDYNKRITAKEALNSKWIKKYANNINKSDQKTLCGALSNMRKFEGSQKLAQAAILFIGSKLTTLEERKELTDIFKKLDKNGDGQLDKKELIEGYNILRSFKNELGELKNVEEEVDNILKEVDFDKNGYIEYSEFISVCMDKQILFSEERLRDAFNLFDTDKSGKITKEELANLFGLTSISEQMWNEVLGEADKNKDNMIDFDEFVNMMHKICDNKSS

Take `COc1ccc(C(F)(F)F)cc1N1CCN(CCCCNC(=O)c2ccc(NC(=O)c3ccc(Cl)cc3)cc2)CC1`: the growth inhibition in assay [1] is 1%; in assay [4] it was 94% (active). In addition, the figures for the inhibition in assay [2] and in assay [3] were 12% and 8%, respectively. The outcome in assay [5], in assay [6], in assay [7] and in assay [8] was inactive.

As for `COc1ccc(-c2ccc(CNC3Cc4ccccc4C3)cc2)cc1S(=O)(=O)NCCN1CCCC1`, the growth inhibition in assay [1] was 99% (active); in assay [4], 100% (active). Further, the results for the inhibition in assay [2] and in assay [3] were 30% and 3%, respectively. Besides, the outcome in assay [5], in assay [6], in assay [7] and in assay [8] was inactive.

Take `COc1ccc(-c2cccc(NC(=O)c3cccc(Cl)c3)c2)cc1CN1CCC(O)CC1`: the growth inhibition in assay [1] was 16%; in assay [4], 98% (active). Moreover, the inhibition (commonly the drop in the measured response relative to a control, in per cent) was 38% in assay [2] and 5% in assay [3]. Further, the result in assay [5], in assay [6], in assay [7] and in assay [8] was inactive.

Turning to `CCCCN1CCN(Cc2cccc(NC(=O)c3ccc(Cl)c(Cl)c3)c2)CC1`, the growth inhibition in assay [1] is 24%; in assay [4], 88% (active). The inhibition in assay [2] was 21%; in assay [3], 1%. Besides, the result in assay [5], in assay [6], in assay [7] and in assay [8] was inactive.

With `Cn1cnc(CCNC(=O)c2ccc(-c3cccc(-c4nc5ccc(F)cc5[nH]4)c3)cc2)c1`, the growth inhibition in assay [1] is 24%; in assay [4] it was 100% (active). The inhibition was 23% in assay [2] and -5% in assay [3]. Moreover, the outcome in assay [5], in assay [6], in assay [7] and in assay [8] was inactive.

For `CC1(C)CC(NC(=O)NC2CCN(Cc3ccccc3)CC2)CC(C)(CNC(=O)NC2CCN(Cc3ccccc3)CC2)C1` (stereo not given), the growth inhibition in assay [1] was 2%; in assay [4], 93% (active). The inhibition in assay [2] is 10%; in assay [3], 5%. In addition, the outcome in assay [5], in assay [6], in assay [7] and in assay [8] was inactive.

For `O=C(Nc1ccc(OC2CCN(Cc3ccccc3)C2)c(Cl)c1)c1cccs1` (stereo not given), the results for the growth inhibition in assay [1] and in assay [4] were 96% (active) and 97% (active), respectively. The results for the inhibition in assay [2] and in assay [3] were 13% and -2%, respectively. For the same molecule, the outcome in assay [5], in assay [6], in assay [7] and in assay [8] was inactive.

For the molecule `CCCN1CCN(c2cc(S(=O)(=O)Nc3ccc(C(=O)NCc4cccc(C(F)(F)F)c4)cc3)ccc2OC)CC1`, the values for the growth inhibition in assay [1] and in assay [4] were 8% and 92% (active), respectively. Further, the inhibition in assay [2] was 27%; in assay [3] it was -3%. In addition, the result in assay [5], in assay [6], in assay [7] and in assay [8] was inactive.

With `CN(CCCCN)Cc1ccc(-c2ccc(Cl)cc2)cc1`, the growth inhibition was 20% in assay [1] and 97% (active) in assay [4]. Moreover, the inhibition in assay [2] was 96% (active); in assay [3], 3%. Also, the result in assay [5], in assay [6], in assay [7] and in assay [8] was inactive.

Regarding `Nc1ncc(-c2ccsc2)c2ccc(-c3ccc4cn[nH]c4c3)cc12`, the values for the growth inhibition in assay [1] and in assay [4] were 41% and 95% (active), respectively. The inhibition in assay [2] was 18%; in assay [3], 6%. Further, the result in assay [5], in assay [6], in assay [7] and in assay [8] was inactive.

As for `O=C(CCc1cccnc1)Nc1cccc(-c2ccc(-c3nc4ccc(C(F)(F)F)cc4[nH]3)cc2)c1`, the figures for the growth inhibition in assay [1] and in assay [4] were -5% and 93% (active), respectively. Also, the results for the inhibition in assay [2] and in assay [3] were 38% and 3%, respectively. Further, the result in assay [5], in assay [6], in assay [7] and in assay [8] was inactive.

Take `CC(C)CNC(=O)c1cncc(-c2ccc(CN3CCC(N4CCCC4)CC3)cc2)c1`: the growth inhibition is 42% in assay [1] and 100% (active) in assay [4]. The inhibition is 25% in assay [2] and 2% in assay [3]. Moreover, the result in assay [5], in assay [6], in assay [7] and in assay [8] was inactive.

Take `CN1CCC(c2cc3c(cc2Br)CCN3C(=O)Nc2ccc(-c3ccncc3)c(Cl)c2)CC1`: the results for the growth inhibition in assay [1] and in assay [4] were -1% and 91% (active), respectively. In addition, the values for the inhibition in assay [2] and in assay [3] were 26% and -1%, respectively. The outcome in assay [5], in assay [6], in assay [7] and in assay [8] was inactive.

On to `CCCNC(=O)Nc1cc2cc(-c3cccc(CN4CCCCC4)c3)ccc2n2c(C)nnc12`, for which the figures for the growth inhibition in assay [1] and in assay [4] were 50% (active) and 100% (active), respectively. Further, the inhibition in assay [2] was 60% (active); in assay [3], 0%. Also, the outcome in assay [5], in assay [6], in assay [7] and in assay [8] was inactive.

As for `O=C(N[C@H]1CCN(Cc2ccc(OC3CCN(Cc4ccccc4)CC3)c(Br)c2)C1)c1ccc(Cl)c(Cl)c1`, the values for the growth inhibition in assay [1] and in assay [4] were 30% and 100% (active), respectively. In addition, the figures for the inhibition in assay [2] and in assay [3] were 55% (active) and -1%, respectively. Further, the result in assay [5], in assay [6], in assay [7] and in assay [8] was inactive.

On to `Cc1cc(N)nc2ccc(-c3cccc(CN)c3)cc12`, for which the growth inhibition in assay [1] was 59% (active); in assay [4], 101% (active). The inhibition is 2% in assay [2] and -8% in assay [3]. The outcome in assay [5], in assay [6], in assay [7] and in assay [8] was inactive.

For the molecule `CCc1cccc(-n2nc(OCC(=O)NC3CCCC3)c3cccnc32)c1`, the results for the growth inhibition in assay [1] and in assay [4] were 13% and 94% (active), respectively. Moreover, the inhibition in assay [2] was 2%; in assay [3] it was -4%. The outcome in assay [5], in assay [6], in assay [7] and in assay [8] was inactive.

Regarding `O=c1cc(NCCCNCc2cc(C(F)(F)F)ccc2Cl)[nH]c2ccccc12`, the figures for the growth inhibition in assay [1] and in assay [4] were 20% and 90% (active), respectively. For the same molecule, the inhibition in assay [2] was 25%; in assay [3] it was -2%. Besides, the result in assay [5], in assay [6], in assay [7] and in assay [8] was inactive.

As to `CCn1c(Cc2ccccc2)nnc1Sc1ccc([N+](=O)[O-])c(C#N)c1`, the results for the growth inhibition in assay [1] and in assay [4] were 72% (active) and 93% (active), respectively. In addition, the inhibition in assay [2] was 8%; in assay [3], -5%. The result in assay [5], in assay [6], in assay [7] and in assay [8] was inactive.

As to `CCc1ccc(CN2CCCCC(NC(=O)c3cc(-c4ccccc4F)cs3)C2)cc1` (stereo not given), the growth inhibition in assay [1] is 12%; in assay [4] it was 87% (active). For the same molecule, the inhibition in assay [2] is 25%; in assay [3], -4%. In addition, the result in assay [5], in assay [6], in assay [7] and in assay [8] was inactive.

For the origin of these results see PubChem BioAssay.
